In PubChem BioAssay AID1159580 (chemical genetic matrix, 2015):
The campaign covered roughly 5,500 compounds. About 2,000 (36%) were called active. Roughly 18% stayed inconclusive and do not appear here. Rule as the data show it: active = normalized growth mostly below about 0.91 (no sharp cut-off); inconclusive = no clear call, values can overlap the other calls; inactive = mostly above about 0.92. Some of the results follow.

Assay: chemical genetic growth profiling, strain panel (AID 1159580);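 also: tested at 20 µM; growth read once vehicle control cultures reached saturation at 30 °C; 1 = growth at the plate median or of vehicle wells; lower values mean less growth of the strain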
Conditions: growth OD

Measured: normalized growth

COc1cc2c3cc1Oc1cc(ccc1O)C[C@@H]1c4c(cc(OC)c(O)c4Oc4ccc(cc4)C[C@@H]3N(C)CC2)CC[N+]1(C)C
inactive: S. cerevisiae deletion strains, locus YKL009W, strain mrt4, active compounds read low 1.04 | S. cerevisiae deletion strains, locus YKL068W, active compounds read low 0.997 | S. cerevisiae deletion strains, locus YKL085W, strain MDH1 (second series), active compounds read low 0.988 | S. cerevisiae deletion strains, locus YKL085W, strain MDH1, active compounds read low 0.988 | S. cerevisiae deletion strains, locus YKL160W, strain elf1, active compounds read low 1.04 | S. cerevisiae deletion strains, locus YKL190W, strain CNB1, active compounds read low 1.01 | S. cerevisiae deletion strains, locus YKR001C, strain vps1, active compounds read low 1.01 | S. cerevisiae deletion strains, locus YKR026C, strain gcn3, active compounds read low 1 | S. cerevisiae deletion strains, locus YKR091W, strain srl3, active compounds read low 0.999 | S. cerevisiae deletion strains, locus YLL001W, strain dnm1, active compounds read low 1.04 | S. cerevisiae deletion strains, locus YLL026W, active compounds read low 1.01 | S. cerevisiae deletion strains, locus YLL041C, strain sdh2, active compounds read low 1 | S. cerevisiae deletion strains, locus YLR027C, strain aat2, active compounds read low 1.02 | S. cerevisiae deletion strains, locus YLR039C, strain RIC1, active compounds read low 1.09 | S. cerevisiae deletion strains, locus YLR058C, strain SHM2, active compounds read low 1.01 | S. cerevisiae deletion strains, locus YLR102C, strain apc9, active compounds read low 1 | S. cerevisiae deletion strains, locus YLR113W, strain HOG1, active compounds read low 0.996 | S. cerevisiae deletion strains, locus YLR221C, strain rsa3, active compounds read low 0.966 | S. cerevisiae deletion strains, locus YLR258W, strain gsy2, active compounds read low 0.988 | S. cerevisiae deletion strains, locus YLR262C, strain YPT6 (second series), active compounds read low 1.04 | S. cerevisiae deletion strains, locus YLR262C, strain YPT6, active compounds read low 1.06 | S. cerevisiae deletion strains, locus YLR268W, strain sec22, active compounds read low 1.04 | S. cerevisiae deletion strains, locus YLR320W, strain mms22, active compounds read low 0.967 | S. cerevisiae deletion strains, locus YLR330W, strain CHS5, active compounds read low 1.01 | S. cerevisiae deletion strains, locus YLR342W, strain FKS1 (second series), active compounds read low 0.999 | S. cerevisiae deletion strains, locus YLR342W, strain FKS1, active compounds read low 1.02 | S. cerevisiae deletion strains, locus YLR357W, strain rsc2, active compounds read low 0.958 | S. cerevisiae deletion strains, locus YLR370C, strain arc18, active compounds read low 1.01 | S. cerevisiae deletion strains, locus YLR371W, strain rom2, active compounds read low 1.01 | S. cerevisiae deletion strains, locus YLR384C, strain iki3, active compounds read low 1 | S. cerevisiae deletion strains, locus YLR418C, strain cdc73, active compounds read low 0.986 | S. cerevisiae deletion strains, locus YML016C, strain PPZ1, active compounds read low 1.01 | S. cerevisiae deletion strains, locus YML032C, strain rad52, active compounds read low 0.981 | S. cerevisiae deletion strains, locus YML120C, strain ndi1, active compounds read low 1.03 | S. cerevisiae deletion strains, locus YML124C, strain tub3, active compounds read low 0.999 | S. cerevisiae deletion strains, locus YMR058W, strain fet3, active compounds read low 1 | S. cerevisiae deletion strains, locus YMR078C, strain ctf18, active compounds read low 1.01 | S. cerevisiae deletion strains, locus YMR125W, strain sto1, active compounds read low 0.993 | S. cerevisiae deletion strains, locus YMR129W, active compounds read low 0.98 | S. cerevisiae deletion strains, locus YMR205C, strain PFK2, active compounds read low 1.03 | S. cerevisiae deletion strains, locus YMR223W, strain ubp8, active compounds read low 0.994 | S. cerevisiae deletion strains, locus YMR231W, strain pep5, active compounds read low 0.993 | S. cerevisiae deletion strains, locus YMR307W, strain GAS1, active compounds read low 1.06 | S. cerevisiae deletion strains, locus YNL067W, strain RPL9B, active compounds read low 1.04 | S. cerevisiae deletion strains, locus YNL071W, strain lat1, active compounds read low 0.969 | S. cerevisiae deletion strains, locus YNL128W, strain TEP1, active compounds read low 1.02 | S. cerevisiae deletion strains, locus YNL183C, strain NPR1, active compounds read low 0.948 | S. cerevisiae deletion strains, locus YNL209W, strain ssb2, active compounds read low 0.982 | S. cerevisiae deletion strains, locus YNL233W, strain BNI4, active compounds read low 1.03 | S. cerevisiae deletion strains, locus YNL248C, strain rpa49, active compounds read low 0.926 | S. cerevisiae deletion strains, locus YNL250W, strain rad50, active compounds read low 1.01 | S. cerevisiae deletion strains, locus YNL271C, strain bni1, active compounds read low 1.01 | S. cerevisiae deletion strains, locus YNL298W, strain CLA4, active compounds read low 1 | S. cerevisiae deletion strains, locus YNL307C, strain MCK1, active compounds read low 1.01 | S. cerevisiae deletion strains, locus YNL322C, strain KRE1 (second series), active compounds read low 0.984 | S. cerevisiae deletion strains, locus YNL322C, strain KRE1, active compounds read low 0.999 | S. cerevisiae deletion strains, locus YNR049C, strain mso1, active compounds read low 0.99 | S. cerevisiae deletion strains, locus YNR052C, strain pop2, active compounds read low 1.01 | S. cerevisiae deletion strains, locus YOL006C, strain TOP1, active compounds read low 1.1 | S. cerevisiae deletion strains, locus YOL012C, strain htz1 0.91 | S. cerevisiae deletion strains, locus YOL147C, strain pex11, active compounds read low 0.995 | S. cerevisiae deletion strains, locus YOR001W, strain rrp6, active compounds read low 1.02 | S. cerevisiae deletion strains, locus YOR061W, strain CKA2, active compounds read low 1.01 | S. cerevisiae deletion strains, locus YOR069W, strain VPS5, active compounds read low 1.01 | S. cerevisiae deletion strains, locus YOR070C, strain gyp1, active compounds read low 0.993 | S. cerevisiae deletion strains, locus YOR080W, strain dia2, active compounds read low 1.01 | S. cerevisiae deletion strains, locus YOR083W, strain WHI5, active compounds read low 1.01 | S. cerevisiae deletion strains, locus YOR106W, strain vam3, active compounds read low 1.03 | S. cerevisiae deletion strains, locus YOR136W, strain idh2, active compounds read low 1 | S. cerevisiae deletion strains, locus YOR144C, strain elg1, active compounds read low 0.993 | S. cerevisiae deletion strains, locus YOR184W, strain ser1, active compounds read low 1.01 | S. cerevisiae deletion strains, locus YOR231W, strain MKK1, active compounds read low 0.996 | S. cerevisiae deletion strains, locus YOR265W, strain rbl2, active compounds read low 0.999 | S. cerevisiae deletion strains, locus YOR270C, strain vph1, active compounds read low 0.985 | S. cerevisiae deletion strains, locus YOR290C, strain snf2, active compounds read low 0.946 | S. cerevisiae deletion strains, locus YOR316C, strain cot1, active compounds read low 1 | S. cerevisiae deletion strains, locus YPL051W, strain arl3, active compounds read low 1.01 | S. cerevisiae deletion strains, locus YPL055C, strain LGE1, active compounds read low 1.04 | S. cerevisiae deletion strains, locus YPL078C, strain atp4, active compounds read low 1.04 | S. cerevisiae deletion strains, locus YPL106C, strain sse1, active compounds read low 0.937 | S. cerevisiae deletion strains, locus YPL240C, strain hsp82, active compounds read low 1 | S. cerevisiae deletion strains, locus YPL256C, strain CLN2, active compounds read low 0.99 | S. cerevisiae deletion strains, locus YPR119W, strain clb2, active compounds read low 1 | S. cerevisiae deletion strains, locus YPR141C, strain kar3, active compounds read low 1.01 | S. cerevisiae deletion strains, locus YPR163C, strain tif3, active compounds read low 0.992 | S. cerevisiae deletion strains, locus YPR167C, strain met16, active compounds read low 0.999 | S. cerevisiae deletion strains, strain wtn01, active compounds read low 1.01 | S. cerevisiae strains, strain wild type, active compounds read low 1.01
